The text below walks through data of PubChem BioAssay AID1851 (National Center for Advancing Translational Sciences (NCATS), 2009).

Hit rate of the full screen: of about 16,000 compounds, about 5,700 (36%) were called active. Roughly 24% stayed inconclusive and do not appear here. The list shows a part of the results. A number with no mark means an inactive call. Calls come from the whole dose curve; as a rule, active = well fitted curve in the direction sought with a large enough effect; inconclusive = small, poorly fitted or top-dose-only effect, or effect the other way; inactive = no such curve, though single readings can be large or run the other way.
% is set by controls: 0 for no effect and ±100 for the full control effect.

Cytochrome P450 1A2 (Homo sapiens), sequence (P05177 whole entry, looked up): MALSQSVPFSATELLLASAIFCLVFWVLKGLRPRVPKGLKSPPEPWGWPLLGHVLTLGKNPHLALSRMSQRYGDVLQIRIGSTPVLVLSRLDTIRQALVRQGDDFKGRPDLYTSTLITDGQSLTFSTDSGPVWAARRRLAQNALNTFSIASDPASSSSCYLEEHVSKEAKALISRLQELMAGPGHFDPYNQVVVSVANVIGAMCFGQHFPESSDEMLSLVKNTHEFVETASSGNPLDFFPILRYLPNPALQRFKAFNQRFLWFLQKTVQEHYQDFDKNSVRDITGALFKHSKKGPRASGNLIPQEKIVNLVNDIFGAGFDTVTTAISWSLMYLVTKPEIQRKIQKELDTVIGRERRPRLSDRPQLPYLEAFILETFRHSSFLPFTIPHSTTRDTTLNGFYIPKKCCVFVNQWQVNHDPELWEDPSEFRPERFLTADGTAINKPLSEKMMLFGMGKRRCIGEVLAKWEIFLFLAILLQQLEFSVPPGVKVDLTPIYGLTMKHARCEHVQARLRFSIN

The experiment has as its target Cytochrome P450 1A2 (Homo sapiens) (UniProt P05177). As to the kind of experiment: Cytochrome panel assay with activity outcomes. The note with it: recombinant CYP, pro-luciferin dealkylation, luminescence, p450-cyp1a2; series mostly up to 57.1 µM.
Turning to `CC(C)CN=C(N)N=C(N)N`, the activity, negative = inhibition is -9.85% [at 11.4 µM]. What is called AC50 is the midpoint of the concentration-response curve, whichever way the signal moves. `CN1CCN(c2ccnc(-c3ccc(N(C)C)cc3)n2)CC1`: the AC50 is 0.794 µM (active). Take `NCC[C@H](N)C(=O)O`: the activity, negative = inhibition is -8.87% [at 2.29 µM].

Take `COc1ccccc1Cn1c(=S)[nH]c2cc(C(=O)N3CCN(C)CC3)ccc2c1=O`: the AC50 entry is “inactive”. Turning to `Cc1c(Cl)cccc1NC(=O)CCC(=O)NNC(=O)c1ccco1`, the AC50 result is “inactive”. For `COc1ccc(-c2cnnc(CCCn3ccnc3-c3ccccc3)n2)cc1`, the activity, negative = inhibition is -12.1% [at 11.4 µM]. Same read-out and setting: the result for `CC[C@@H](c1ccccc1)n1c(=O)n2n(c1=O)[C@H]1[C@H](O)[C@H]3O[C@@H]3/C(=N/OCc3ccccc3)[C@@H]1CC2` reads -0.045% [at 11.4 µM]. With `CSc1ncnc2c1ncn2[C@@H]1O[C@@H](CO)[C@H](O)O[C@@H]1O`, the activity, negative = inhibition was -5.22% [at 2.29 µM]. In the case of `CO[C@H]1COC(=O)[C@@H](Cc2ccccc2)NC(=O)[C@@H](C)COC(=O)CCC[C@@H]1C`, the activity, negative = inhibition is -3.47% [at 11.4 µM]. For `CCCCN(CC)S(=O)(=O)N1CCC(C(=O)NCCCN2CCOCC2)CC1`, the AC50 result is “inactive”. Regarding `Cc1noc(C)c1-c1cc(N(C)Cc2ccco2)ncn1`, the AC50 was 3.16 µM (active). Same read-out and setting: in the case of `Cc1ccc(-n2nc3ccc(NC(=O)c4ccc5c(c4)OCO5)cc3n2)cc1` it was “inactive”; in that of `Cc1cc(C)c(S(C)(=O)=O)c(Oc2ccc(F)cc2)n1`, 10 µM (active).

As to `N#C/C(=C/c1cccc(C(F)(F)F)c1)c1nc(CCN2C(=O)c3ccccc3C2=O)cs1`, the AC50 is 12.6 µM (active). Regarding `CCOc1ccc(C2=Nn3c(nnc3-c3ccco3)SC2)cc1`, the AC50 is 2 µM (active). `CC1=CC(=O)C=CC1(C)C(Cl)(Cl)Cl` (centres undefined): the AC50 entry is “inactive”.

In the case of `CCNC(=O)CC1C(=O)N(c2ccc(F)cc2)C(=O)N1CCc1ccc(OC)cc1` (centres undefined), the AC50 result was “inactive”. Take `Fc1ccc(Nc2ccnc(-c3ccccc3C(F)(F)F)n2)cc1`: the AC50 was 2 µM (active). With `CC(=O)NCCNc1ncnc2ccc(-c3ccc4c(c3)OCO4)cc12`, the AC50 was 0.501 µM (active). Turning to `Cc1cccc(NC(=S)NNC(=O)c2csc3c2CCCC3)c1`, the AC50 was 8.91 µM (active).

`Cc1nn(CC(O)COc2ccc3c(c2)CCC3)c(C)c1Br` (centres undefined): the AC50 is 12.6 µM (active). As to `O=C(O)c1ccc(C(=O)O)c(C(=O)O)c1.[NH-][C@@H]1CCCC[C@@H]1[NH-].[Pt]`, the activity, negative = inhibition was -19% [at 11.4 µM]. With `C/C(=C\c1ccco1)C1C(C#N)=C(N)Oc2n[nH]c(-c3ccccc3)c21` (centres undefined), the AC50 was 0.2 µM (active). Turning to `Nc1ccn([C@@H]2O[C@H](COC(=O)C34CC5CC(CC(C5)C3)C4)[C@@H](O)[C@@H]2O)c(=O)n1`, the activity, negative = inhibition is -18.7% [at 2.29 µM].

Take `COc1ccc2[nH]cc(CCNc3ncncc3-c3ccccc3CN(C)C)c2c1`: the AC50 was 20 µM (active). Consider `COc1ccc(NC(=O)N2CC3(CCN(S(C)(=O)=O)CC3)C2)cc1`, for which the AC50 result was “inactive”. For the compound `Cc1cc(C)n(CC(=O)N/N=C/c2ccco2)n1`, the AC50 result was “inactive”.

On to `Cc1ccc(-c2ccc(=O)n(CC(=O)NCCN(C)C)n2)cc1`, for which the AC50 result was “inactive”. On the same count and under the same terms, in the case of `Cc1cc(NC(=O)Nc2ccc(N(C)C)cc2)c2cc(F)cc(F)c2n1` it was 0.126 µM (active). For `NCC(=O)Nc1ccc(Cl)cc1C(=O)c1ccc[nH]1`, the AC50 was 3.16 µM (active). For `CSc1nc2ccccc2cc1/C=C(\C#N)c1ccc(Cl)cc1Cl`, the AC50 is 1.78 µM (active). As to `COc1ccc(C(=O)c2cnc3ccccc3c2-c2ccccc2)cc1`, the AC50 was 15.8 µM (active).

On to `CC1(C)O[C@@H]2O[C@H]([C@H](O)CO/N=C3/[C@H]4O[C@@H]4[C@@H](O)[C@H]4[C@H]3CCn3c(=O)n(-c5ccccc5)c(=O)n34)[C@@H](O)[C@@H]2O1`, for which the activity, negative = inhibition is -7.71% [at 11.4 µM]. On to `CC1(C)CCC(NC(=O)[C@H](N)CCC(=O)O)CC1`, for which the AC50 entry was “inactive”.

As for `COCCn1c(=O)c(-c2ccc(Cl)cc2)nc2cnc(Oc3ccccc3)nc21`, the AC50 was 0.794 µM (active). On to `COc1ccc(CCN2C(=O)C(Oc3ccccc3C)C2c2ccc3c(c2)OCO3)cc1OC` (centres undefined), for which the AC50 entry is “inactive”.

`CN(C)CCNc1ncnc2c1sc1nc(N3CCOCC3)c3c(c12)CC(C)(C)SC3`: the AC50 entry was “inactive”. Same read-out and setting: the result for `CCOC(=O)c1[nH]c2cc(OC)c(OC)cc2c1NC(=O)c1nonc1C` reads 1 µM (active); that for `OC[C@@H]1NC[C@@H](O)[C@@H](O)[C@H]1O`, “inactive”; that for `Cc1ccc(-c2noc(CN3CCN(C(c4ccccc4)c4ccccc4)CC3)n2)cc1`, “inactive”.

With `Nc1nc(SCC(=O)O)[nH]c(=O)c1N`, the activity, negative = inhibition is -10.3% [at 11.4 µM]. With `NCCCc1ccc2oc3ccccc3c2c1`, the AC50 is 0.0316 µM (active).

Turning to `O=C(O)/C=C\C(=O)Nc1cccc2c1-c1ccccc1C2=O`, the AC50 is 2.51 µM (active). Turning to `Nc1cc2c(nc3c4ccccc4c(N)cc3[n+]2-c2cccc3ccccc23)c2ccccc12` (tested in a mixture with another compound), the AC50 is 1.26 µM (active). Same read-out and setting: in the case of `C=C/C(C)=C/[C@]1(C)SC(=O)C(C)=C1O` it was “inactive”; in that of `CC[C@H](C)C(=O)O[C@@H]1C[C@H](C)C=C2C=C[C@H](C)[C@@H](CC[C@H]3C[C@@H](O)CC(=O)O3)[C@H]21`, “inactive”. On to `Cc1ccc(NCC(=O)N/N=C/c2ccc(OC(=O)c3ccco3)cc2)cc1`, for which the AC50 was 7.08 µM (active).

As for `O=C(NC1CCCc2ccccc21)c1ccc(=O)[nH]c1` (centres undefined), the AC50 entry was “inactive”. As for `Clc1cccc2c1CN(C1=NCCN1)C2`, the AC50 was 0.398 µM (active).
